# Measurements as given in PubChem BioAssay AID1159580 (chemical genetic matrix, 2015).
# About 2,000 (36%) of roughly 5,500 compounds were called active. About 18% were inconclusive and are not listed. The list shows a part of the results. Values without a mark were called inactive. Cut-off read from the data, not from the text of the source: active = normalized growth mostly below about 0.91 (no sharp cut-off); inconclusive = no clear call, values can overlap the other calls; inactive = mostly above about 0.92.
# Assay: chemical genetic growth profiling, strain panel (AID 1159580);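 note: tested at 20 µM; growth read once vehicle control cultures reached saturation at 30 °C; 1 = growth at the plate median or of vehicle wells; lower values mean less growth of the strain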
# Details: S. cerevisiae deletion strains, growth OD
# [1] = locus YDL101C, strain DUN1, stronger effect = lower value
# [2] = locus YHR030C, strain SLT2, stronger effect = lower value
# [3] = locus YAR019C, strain CDC15, stronger effect = lower value
# [4] = locus YBL105C, strain PKC1, stronger effect = lower value
# [5] = locus YBR135W, strain CKS1, stronger effect = lower value
# [6] = locus YBR136W, strain MEC1, stronger effect = lower value
# [7] = locus YBR160W, strain CDC28, stronger effect = lower value
# [8] = locus YDL017W, strain CDC7, stronger effect = lower value
# [9] = locus YDL028C, strain MPS1, stronger effect = lower value
# [10] = locus YDL108W, strain KIN28, stronger effect = lower value
# [11] = locus YDL132W, strain cdc53, stronger effect = lower value
# [12] = locus YDL214C, strain PRR2, stronger effect = lower value
# [13] = locus YDR052C, strain DBF4, stronger effect = lower value
# [14] = locus YDR054C, strain cdc34, stronger effect = lower value
# [15] = locus YDR226W, strain ADK1, stronger effect = lower value
# [16] = locus YDR477W, strain SNF1, stronger effect = lower value
# [17] = locus YER123W, strain YCK3, stronger effect = lower value
# [18] = locus YER133W, strain GLC7, stronger effect = lower value
# [19] = locus YFL009W, strain cdc4, stronger effect = lower value
# [20] = locus YFL029C, strain CAK1, stronger effect = lower value
# [21] = locus YFR003C, strain YPI1, stronger effect = lower value
# [22] = locus YFR019W, strain FAB1, stronger effect = lower value
# [23] = locus YFR028C, strain CDC14, stronger effect = lower value
# [24] = locus YGR040W, strain KSS1, stronger effect = lower value
# [25] = locus YGR052W, strain FMP48, stronger effect = lower value
# [26] = locus YGR092W, strain DBF2, stronger effect = lower value
# [27] = locus YHR079C, strain IRE1, stronger effect = lower value
# [28] = locus YHR082C, strain KSP1, stronger effect = lower value
# [29] = locus YHR205W, strain SCH9, stronger effect = lower value
# [30] = locus YIL147C, strain SLN1, stronger effect = lower value
# [31] = locus YJL095W, strain BCK1, stronger effect = lower value
# [32] = locus YJL128C, strain PBS2, stronger effect = lower value
# [33] = locus YJL157C, strain FAR1, stronger effect = lower value
# [34] = locus YJR016C, strain ILV3, stronger effect = lower value
# [35] = locus YJR066W, strain TOR1 (second series), stronger effect = lower value
# [36] = locus YJR066W, strain TOR1, stronger effect = lower value
# [37] = locus YKL048C, strain ELM1, stronger effect = lower value
# [38] = locus YKL067W, strain YNK1, stronger effect = lower value
# [39] = locus YKL101W, strain HSL1, stronger effect = lower value
# [40] = locus YKL193C, strain SDS22, stronger effect = lower value
# [41] = locus YKL203C, strain TOR2, stronger effect = lower value
# [42] = locus YLR113W, strain HOG1, stronger effect = lower value
# [43] = locus YLR133W, strain CKI1, stronger effect = lower value
# [44] = locus YLR403W, strain SFP1, stronger effect = lower value
# [45] = locus YML070W, strain DAK1, stronger effect = lower value
# [46] = locus YMR001C, strain CDC5, stronger effect = lower value
# [47] = locus YMR205C, strain PFK2 (second series), stronger effect = lower value
# [48] = locus YMR277W, strain FCP1, stronger effect = lower value
# [49] = locus YNL006W, strain LST8, stronger effect = lower value
# [50] = locus YNL020C, strain ARK1, stronger effect = lower value
# [51] = locus YNL161W, strain CBK1, stronger effect = lower value
# [52] = locus YNL183C, strain NPR1, stronger effect = lower value
# [53] = locus YNL207W, strain RIO2, stronger effect = lower value
# [54] = locus YNL222W, strain SSU72, stronger effect = lower value
# [55] = locus YNL307C, strain MCK1 (second series), stronger effect = lower value
# [56] = locus YOL078W, strain AVO1, stronger effect = lower value
# [57] = locus YOL136C, strain PFK27, stronger effect = lower value
# [58] = locus YOR061W, strain CKA2, stronger effect = lower value
# [59] = locus YOR119C, strain RIO1, stronger effect = lower value
# [60] = locus YOR231W, strain MKK1, stronger effect = lower value
# [61] = locus YOR329C, strain SCD5, stronger effect = lower value
# [62] = locus YPL031C, strain PHO85, stronger effect = lower value
# [63] = locus YPL153C, strain RAD53, stronger effect = lower value
# [64] = locus YPL204W, strain HRR25, stronger effect = lower value
# [65] = locus YPL209C, strain IPL1, stronger effect = lower value
# [66] = locus YPL256C, strain CLN2, stronger effect = lower value
# [67] = locus YPR025C, strain CCL1, stronger effect = lower value
# [68] = locus YPR106W, strain ISR1, stronger effect = lower value
# [69] = locus YPR111W, strain DBF20, stronger effect = lower value
# [70] = strain NNK1, stronger effect = lower value
# [71] = strain TSCII, stronger effect = lower value
smiles,measurement,setting,value
O=S(=O)(Nc1cccc2cccnc12)c1cc(Cl)c(Cl)cc1Cl,normalized growth,"locus YAL013W, strain DEP1, stronger effect = lower value",0.773 (active)
same,normalized growth,"locus YBR229C, strain ROT2, stronger effect = lower value",0.672 (active)
same,normalized growth,"locus YCL061C, strain MRC1, stronger effect = lower value",0.804 (active)
same,normalized growth,[1],1.02
same,normalized growth,"locus YDR150W, strain NUM1, stronger effect = lower value",1.04
same,normalized growth,"locus YEL061C, strain CIN8, stronger effect = lower value",0.644 (active)
same,normalized growth,"locus YGR078C, strain PAC10, stronger effect = lower value",0.855 (active)
same,normalized growth,[2],0.635 (active)
same,normalized growth,"locus YHR087W, strain rtc3, stronger effect = lower value",0.517 (active)
same,normalized growth,"locus YJR043C, strain POL32, stronger effect = lower value",0.947
same,normalized growth,"locus YJR075W, strain HOC1, stronger effect = lower value",0.819 (active)
same,normalized growth,"locus YKL190W, strain CNB1, stronger effect = lower value",0.652 (active)
same,normalized growth,"locus YLR039C, strain RIC1, stronger effect = lower value",0.627 (active)
same,normalized growth,"locus YLR058C, strain SHM2 (second series), stronger effect = lower value",0.951
same,normalized growth,"locus YLR085C, strain ARP6, stronger effect = lower value",0.583 (active)
same,normalized growth,"locus YLR262C, strain YPT6, stronger effect = lower value",0.716 (active)
same,normalized growth,"locus YML094W, strain GIM5, stronger effect = lower value",0.761 (active)
same,normalized growth,"locus YMR219W, strain ESC1, stronger effect = lower value",0.863 (active)
same,normalized growth,"locus YMR263W, strain SAP30, stronger effect = lower value",0.853 (active)
same,normalized growth,"locus YNL153C, strain GIM3, stronger effect = lower value",0.845 (active)
same,normalized growth,"locus YNL298W, strain CLA4 (second series), stronger effect = lower value",0.724 (active)
same,normalized growth,"locus YNL322C, strain KRE1, stronger effect = lower value",0.967
same,normalized growth,"locus YNR030W, strain Alg12, stronger effect = lower value",0.773 (active)
same,normalized growth,"locus YOL006C, strain TOP1, stronger effect = lower value",0.169 (active)
same,normalized growth,"locus YPL055C, strain LGE1, stronger effect = lower value",0.635 (active)
same,normalized growth,"locus YPL241C, strain CIN2, stronger effect = lower value",0.635 (active)
same,normalized growth,"locus YPR135W, strain CTF4, stronger effect = lower value",0.807
O=S(=O)(Nc1cccc(CCc2ccccn2)c1)c1cc(Cl)c(Cl)cc1Cl,normalized growth,[3],0.982
same,normalized growth,[4],0.977
same,normalized growth,[5],0.985
same,normalized growth,[6],0.983
same,normalized growth,[7],0.966
same,normalized growth,[8],0.981
same,normalized growth,[9],0.987
same,normalized growth,[1],0.973
same,normalized growth,[10],0.983
same,normalized growth,[11],0.976
same,normalized growth,[12],0.967
same,normalized growth,[13],0.977
same,normalized growth,[14],0.979
same,normalized growth,[15],0.986
same,normalized growth,[16],0.988
same,normalized growth,[17],0.995
same,normalized growth,[18],1
same,normalized growth,[19],0.989
same,normalized growth,[20],0.976
same,normalized growth,[21],0.981
same,normalized growth,[22],0.987
same,normalized growth,[23],0.973
same,normalized growth,[24],0.98
same,normalized growth,[25],1.08
same,normalized growth,[26],1
same,normalized growth,[2],1.15
same,normalized growth,[27],1.01
same,normalized growth,[28],1.08
same,normalized growth,[29],0.963
same,normalized growth,[30],0.985
same,normalized growth,[31],1.02
same,normalized growth,[32],0.942
same,normalized growth,[33],0.98
same,normalized growth,[34],0.981
same,normalized growth,[35],0.963
same,normalized growth,[36],1.08
same,normalized growth,[37],0.97
same,normalized growth,[38],0.979
same,normalized growth,[39],0.959
same,normalized growth,[40],0.984
same,normalized growth,[41],1.05
same,normalized growth,[42],0.883
same,normalized growth,[43],0.965
same,normalized growth,[44],0.983
same,normalized growth,[45],0.95
same,normalized growth,[46],0.987
same,normalized growth,[47],0.971
same,normalized growth,[48],0.991
same,normalized growth,[49],0.992
same,normalized growth,[50],0.969
same,normalized growth,[51],0.978
same,normalized growth,[52],1.04
same,normalized growth,[53],0.985
same,normalized growth,[54],0.976
same,normalized growth,[55],0.961
same,normalized growth,[56],0.974
same,normalized growth,[57],0.952
same,normalized growth,[58],0.978
same,normalized growth,[59],1.06
same,normalized growth,[60],0.951
same,normalized growth,[61],0.983
same,normalized growth,[62],0.992
same,normalized growth,[63],0.965
same,normalized growth,[64],0.991
same,normalized growth,[65],0.976
same,normalized growth,[66],0.945
same,normalized growth,[67],0.984
same,normalized growth,[68],0.965
same,normalized growth,[69],0.955
same,normalized growth,[70],0.992
same,normalized growth,[71],0.978
O=S(=O)(Nc1cccc2nsnc12)c1cc(Cl)sc1Cl,normalized growth,[3],0.948
same,normalized growth,[4],0.961
same,normalized growth,[5],0.957
same,normalized growth,[6],0.96
same,normalized growth,[7],0.962
same,normalized growth,[8],0.961
same,normalized growth,[9],0.961
same,normalized growth,[1],0.962
same,normalized growth,[10],0.961
same,normalized growth,[11],0.969
same,normalized growth,[12],0.956
same,normalized growth,[13],0.955
same,normalized growth,[14],0.95
same,normalized growth,[15],0.947
same,normalized growth,[16],0.983
same,normalized growth,[17],0.944
same,normalized growth,[18],0.938
same,normalized growth,[19],0.947
same,normalized growth,[20],0.952
same,normalized growth,[21],0.958
same,normalized growth,[22],0.938
same,normalized growth,[23],0.96
same,normalized growth,[24],0.971
same,normalized growth,[25],1.08
same,normalized growth,[26],0.87
same,normalized growth,[2],0.871
same,normalized growth,[27],0.905
same,normalized growth,[28],0.981
same,normalized growth,[29],0.933
same,normalized growth,[30],0.953
same,normalized growth,[31],0.904
same,normalized growth,[32],0.953
same,normalized growth,[33],0.967
same,normalized growth,[34],0.951
same,normalized growth,[35],0.95
same,normalized growth,[36],0.953
same,normalized growth,[37],0.916
same,normalized growth,[38],0.954
same,normalized growth,[39],0.955
same,normalized growth,[40],0.961
same,normalized growth,[41],1.02
same,normalized growth,[42],0.887
same,normalized growth,[43],0.96
same,normalized growth,[44],0.942
same,normalized growth,[45],0.947
same,normalized growth,[46],0.959
same,normalized growth,[47],0.962
same,normalized growth,[48],0.96
same,normalized growth,[49],0.959
same,normalized growth,[50],0.953
same,normalized growth,[51],0.962
same,normalized growth,[52],0.979
same,normalized growth,[53],0.957
same,normalized growth,[54],0.958
same,normalized growth,[55],0.933
same,normalized growth,[56],0.957
same,normalized growth,[57],0.94
same,normalized growth,[58],0.943
same,normalized growth,[59],1.09
same,normalized growth,[60],0.954
same,normalized growth,[61],0.961
same,normalized growth,[62],0.982
same,normalized growth,[63],0.994
same,normalized growth,[64],0.999
same,normalized growth,[65],0.96
same,normalized growth,[66],0.884
same,normalized growth,[67],0.956
same,normalized growth,[68],0.964
same,normalized growth,[69],0.947
same,normalized growth,[70],0.969
same,normalized growth,[71],0.953
